The source of these data is PubChem BioAssay.

Structures are written as SMILES. The source made the active and inactive calls.

The test system of assay [1] is XIP peptide (Xip251-270) binding. The assay is described as follows: XIP fragment 251-270 binding compounds – biochemical, small-molecule microarray, fluorescence 635/667 nm, 0.1 µg/mL protein, primary screen (AID 1182). Conditions: fluorescent protein binding, 635 nm, higher = more signal, called active from +8 up or from −8 down.
The next assay relates to XIP peptide (Xip251-270). The assay is described as follows: compounds binding XIP fragment 251-270 – biochemical, small-molecule microarray, fluorescence 635/667 nm, 0.5 µg/mL protein, primary screen (AID 1183). Conditions: fluorescence 635 nm, higher = more signal.
Assay [2] is described as follows: blood-stage malaria parasite viability loss – strain 3D7, DAPI fluorescence, 100 nL, primary screen (AID 1184).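 Further: parasites grown inside human red blood cells in medium with human serum.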 Conditions: P. falciparum 3D7 growth, 3 d, higher = more signal.
Assay [3] deals with Homeobox protein Hox-A13 (Mus musculus) (UniProt Q62424). Put plainly: disruptors of Hoxa13 oligonucleotide interaction – biochemical, fluorescence polarization, labeled oligonucleotide, primary screen (AID 1185). Conditions: Hoxa13:DNA binding, 15 min, higher = more signal, called active from +8 up or from −8 down.
Homeobox protein Hox-A13 (Mus musculus), sequence (Q62424 whole entry, looked up): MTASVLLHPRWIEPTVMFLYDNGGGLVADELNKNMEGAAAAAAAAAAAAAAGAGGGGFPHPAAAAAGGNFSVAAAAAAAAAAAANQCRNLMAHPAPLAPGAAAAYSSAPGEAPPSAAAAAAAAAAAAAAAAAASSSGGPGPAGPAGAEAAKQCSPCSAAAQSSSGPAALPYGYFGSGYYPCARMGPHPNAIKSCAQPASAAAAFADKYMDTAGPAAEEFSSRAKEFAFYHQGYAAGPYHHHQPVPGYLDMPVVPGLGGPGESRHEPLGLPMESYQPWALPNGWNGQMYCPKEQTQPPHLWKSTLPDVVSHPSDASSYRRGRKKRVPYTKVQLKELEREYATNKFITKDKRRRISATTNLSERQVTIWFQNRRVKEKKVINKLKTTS

On to `CC(CCC(=O)OC[C@H]1O[C@H](C#Cc2ccccc2)C=C[C@@H]1Oc1ccc(C)cc1)=NOC[C@@H](O)[C@H]1O[C@@H]2OC(C)(C)O[C@@H]2[C@H]1O`, for which the values for the composite z-score (in assay [1]; in the assay on XIP peptide (Xip251-270)) were 0.0901 (inactive) and -0.823, respectively. In addition, the z-score in assay [2] is -0.521; in assay [3], -2.3 (inactive).

Consider `CC(C)CN1CCc2nc(-c3ccccc3)c3c(c2CC1)CO[C@@H](C)C3`, for which the composite z-score in assay [1] was 0.277 (inactive); with XIP peptide (Xip251-270), -0.399. Also, the z-score was -0.235 in assay [2] and -0.219 (inactive) in assay [3].

Turning to `CC[C@@H](c1ccccc1)n1c(=O)n2n(c1=O)[C@H]1[C@H](O)[C@@H]3O[C@@H]3C(=NOCC=C(C)CCC=C(C)C)[C@H]1CC2`, the composite z-score in assay [1] was 0.17 (inactive); with XIP peptide (Xip251-270), 0.4. Besides, the results for the z-score in assay [2] and in assay [3] were -0.444 and -3.96 (inactive), respectively.

For the compound `C[C@H](c1ccccc1)N1C(=O)[C@H]2[C@@H]3C(=CC[C@H]2C1=O)C(=O)[C@H]1O[C@H]1[C@H]3O`, the values for the composite z-score (in assay [1]; with XIP peptide (Xip251-270)) were -0.584 (inactive) and 0.008, respectively. The z-score in assay [2] is -1.23; in assay [3], -6.83 (inactive).

On to `COc1ccc(COC(=O)NN=C2C[C@@H](O)[C@@H](O)[C@@H]3[C@@H]4C(=O)N(Cc5ccc6c(c5)OCO6)C(=O)[C@@H]4CC[C@@H]23)cc1`, for which the composite z-score is 0.361 (inactive) in assay [1] and -0.239 in the assay with XIP peptide (Xip251-270). In addition, the figures for the z-score in assay [2] and in assay [3] were 0.142 and 0.284 (inactive), respectively.

For `COc1cccc([C@H]2Oc3ccc(OC)cc3C(=NOC(C)CN3CCCc4nc(C)c(C)cc43)[C@@H]2O)c1` (some centres not stated), the composite z-score in assay [1] is 0.22 (inactive); in the assay on XIP peptide (Xip251-270), -0.452. The z-score in assay [2] was -1.06; in assay [3], -8.09 (active).

On to `CC(C)[C@H](NC(=O)OC(C)(C)C)[C@@H](O)CC(=O)OC(C)(C)C`, for which the composite z-score was -0.182 (inactive) in assay [1] and -0.4 with XIP peptide (Xip251-270). Besides, the z-score was -1.75 in assay [2] and -0.799 (inactive) in assay [3].

`C#CCCCON=C1C[C@@H](O)[C@@H](O)[C@@H]2[C@@H]3C(=O)N(CCC(=O)OCC)C(=O)[C@@H]3CC[C@@H]12`: the composite z-score was -0.349 (inactive) in assay [1] and 0.365 in the assay on XIP peptide (Xip251-270). Moreover, the z-score in assay [2] was 0.165; in assay [3] it was -5.09 (inactive).
